Source: the supplement of paper PMC8975748
Counter-ions that a name gives are not always drawn.

tested on: Saccharomyces cerevisiae BY4741 SeMeCo community; assay: z-score of subpopulation abundance vs DMSO median, subpopulation auxotrophic for HUM; higher = larger share of this subpopulation than in DMSO controls; conditions: 10 µM; 24 h; SM minimal medium; subpopulation (auxotrophy): HUM
Method: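 Fluorescent four-plasmid SeMeCo (self-establishing metabolically cooperating S. cerevisiae BY4741 community; plasmids pH-mRuby2, pL-mWasabi, pU-eCFP, pM-TagRFP657) was grown 24 h in minimal SM medium with each Selleck FDA-approved drug at 10 µM in 384-well plates. Cells were fixed and imaged by high-content confocal microscopy. For each auxotrophic subpopulation (and the prototroph), a z-score gives the deviation from the DMSO vehicle-control population median.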

Point of comparison: C[C@@H]1O[C@@H](O[C@H]2C[C@@H](O)[C@]3(CO)[C@H]4[C@H](O)C[C@]5(C)[C@@H](C6=CC(=O)OC6)CC[C@]5(O)[C@@H]4CC[C@]3(O)C2)[C@H](O)[C@H](O)[C@H]1O [Ouabain], “z-score of subpopulation abundance” value -0.49. Against it:
- O=[N+]([O-])C(Br)(CO)CO [Bronopol] — lower, -0.53
- C=CN1CCCC1=O.II [Povidone iodine] — higher, 1.77
- CCOC(=O)Nc1ccc(NCc2ccc(F)cc2)cc1N [Retigabine] — higher, -0.05
- O=C(O[C@H]1C[N+]2(CCCOc3ccccc3)CCC1CC2)C(O)(c1cccs1)c1cccs1 [Aclidinium Bromide] — higher, 0.22
- CC(C)N(CCC(C(N)=O)(c1ccccc1)c1ccccn1)C(C)C (centres undefined) [Disopyramide] — higher, -0.19
- CC[C@@]1(O)C(=O)OCc2c1cc1n(c2=O)Cc2cc3ccccc3nc2-1 [Camptothecin] — lower, -0.54
- CC(=O)O[C@H]1C[C@@H]2CC[C@@H]3[C@H](CC[C@@]4(C)[C@H]3C[C@H]([N+]3(C)CCCCC3)[C@@H]4OC(C)=O)[C@@]2(C)C[C@@H]1[N+]1(C)CCCCC1 [Pancuronium dibromide] — lower, -0.72
- CC(=O)OCC1=C(C(=O)O)N2C(=O)C(N)C2SC1 (centres undefined) [7-Aminocephalosporanic acid] — higher, 0.03
- CCCCCCCCCCCCCCCC[n+]1ccccc1 [Cetylpyridinium Chloride] — higher, 20.2
- COc1ccc(C(CN(C)C)C2(O)CCCCC2)cc1 (centres undefined) [Venlafaxine HCl] — higher, 0.07
- CN(C)[C@@H]1C(=O)C(C(N)=O)=C(O)[C@@]2(O)C(=O)C3=C(O)c4c(O)cccc4[C@@](C)(O)[C@H]3[C@H](O)[C@@H]12 [Oxytetracycline Dihydrate] — lower, -0.79
- COc1ccc2c(c1)[C@]13CCCC[C@@H]1[C@H](C2)N(C)CC3 [Dextromethorphan hydrobromide hydrate] — higher, 0.2
- CN1c2ccccc2C(NCCCCCCC(=O)O)c2ccc(Cl)cc2S1(=O)=O (centres undefined) [Tianeptine sodium] — higher, -0.16
- CC(C)(O)C(Cl)(Cl)Cl [Chlorobutanol] — higher, -0.45
- Cc1cc(C(C#N)c2ccc(Cl)cc2)c(Cl)cc1NC(=O)c1cc(I)cc(I)c1O (centres undefined) [Closantel] — higher, 0.04
- Nc1nc(N)nc(NC2CC2)n1 [Cyromazine] — higher, -0.23
- C[C@@H]1CC[C@H]2[C@@H](C)C(=O)O[C@@H]3O[C@@]4(C)CC[C@@H]1[C@]32OO4 [Artemisinin] — the same, -0.49
- COc1cc2c(cc1OC)C1CC(=O)C(CC(C)C)CN1CC2 (centres undefined) [Tetrabenazine (Xenazine)] — lower, -0.9
- N#Cc1nn(-c2c(Cl)cc(C(F)(F)F)cc2Cl)c(N)c1[S+]([O-])C(F)(F)F (centres undefined) [Fipronil] — lower, -0.76
- CN(C)C(=O)Oc1ccc[n+](C)c1 [Pyridostigmine Bromide] — higher, 0.11
- N[C@@H]1C[C@H]1c1ccccc1 [Tranylcypromine (2-PCPA) HCl] — lower, -0.57
- Oc1cc(Cl)ccc1Oc1ccc(Cl)cc1Cl [Triclosan] — lower, -1.9
- CC(C)=CCOc1c2occc2cc2ccc(=O)oc12 [Imperatorin] — lower, -1.03
- CC[C@H]1CN2CC[C@]3(C(=O)Nc4ccccc43)[C@@H]2C[C@@H]1/C(=C\OC)C(=O)OC [Rhynchophylline] — higher, 0.73
- CN1[C@@H]2CC[C@H]1C[C@@H](OC(=O)C(CO)c1ccccc1)C2 (some centres undefined) [Atropine sulfate monohydrate] — higher, -0.27
- O=C(O[C@H]1C[C@H]2CC[C@@H](C1)[N+]21CCCC1)C(O)(c1ccccc1)c1ccccc1 [Trospium chloride] — higher, -0.32
- O=c1cccc2n1C[C@@H]1CNC[C@H]2C1 [Cytisine] — lower, -0.61
- C[N+](C)(C)CCCCCCCCCC[N+](C)(C)C [Decamethonium Bromide] — higher, 0.18
- CN(C)[C@@H]1C(=O)C(C(N)=O)=C(O)[C@@]2(O)C(=O)C3=C(O)c4c(O)cccc4[C@@](C)(O)[C@H]3[C@H](O)[C@@H]12 [Oxytetracycline (Terramycin)] — higher, -0.11
- COc1ccc(C=O)cc1 [p-Anisaldehyde] — lower, -0.95
- COc1ccc2c3c([nH]c2c1)C(C)=NCC3 [Harmaline] — lower, -6.26
- CCOC(=O)Nc1ccc(NCc2ccc(F)cc2)cc1N [Retigabine 2HCl] — higher, 0.72
- NCCc1c[nH]c2ccc(O)cc12 [Serotonin HCl] — higher, 0.18
